Source: PubChem BioAssay (several laboratories)
Hits are enriched below; roughly 1.2% of the tested compounds scored in any of these assays.
SARS 3CLpro inh = SARS-CoV 3CLpro protease inhibition; AID 1706; inhibition, % at 6 µM; actives 0.14% (n = 290,000); P0C6X7; recombinant SARS-CoV 3CLpro, quenched FRET peptide cleavage; in the data active = inhibition above about 12%
SSB-PriA inh = inhibitors of Klebsiella pneumoniae PriA binding to SSB C-terminal tail | inhibition, % at 33 µM | actives 0.6% (n = 430,000) | AID 1272365 | AlphaScreen SSBct-PriA binding, biotinylated peptide; in the data active = inhibition mostly above about 37%, no sharp cut-off; inactive = mostly below about 20%;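 also: plate controls were negative control peptide for no effect and reference peptide for full effect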
PrP 5UTR inh = inhibition of PrP 5' UTR reporter expression | inhibition, % (no concentration beside the values) | actives 0.35% (n = 340,000) | cell-based PrP 5' UTR mRNA reporter, plate reader | AID 488862; in the data active = inhibition above about 52%; also: 0 = median of the neutral control wells
BJeLR lethal = kills HRASV12-expressing BJeLR cells | BJeLR (HRASV12) viability, CellTiter-Glo ATP luminescence, 48 h | inhibition, % (no concentration beside the values) | actives 0.17% (n = 300,000) | AID 1554; in the data active = inhibition above about 50%
PrPC surface inh = cell surface PrPC inhibition, primary TR-FRET screen; P04156; TR-FRET read-out; inhibition, % at 13.8 µM; actives 0.43% (n = 370,000); in the data active = inhibition above about 24%; also: 0% = median of the test wells and 100% = reference compound wells
PrP 5UTR single = prion 5' UTR mRNA inhibition, cherry-pick retest. actives 48% (n = 1,100). cell-based prion protein 5' UTR reporter, plate reader. inhibition, % at 2.5 µM. AID 504592. shares compounds with PrP 5UTR inh; in the data active = inhibition above about 54%
PrPC confirm = confirmation of inhibitors of cell surface human prion protein. cell surface PrPC level, TR-FRET. shares compounds with PrPC surface inh. AID 743200. inhibition, % at 13.8 µM. actives 65% (n = 1,500); in the data active = inhibition above about 25%
LD9 cytotox = kills or reduces viability of LD9 cells in PrPc counter-screen | shares compounds with PrPC surface inh | LD9 cells cytotoxicity, luminescence viability | inhibition, % at 13.8 µM | actives 29% (n = 1,500) | AID 743201; in the data active = inhibition above about 9.5%
* hit, by the source's call.

Screening COc1nn(C)cc1C(=O)NCC(C)(O)c1cc2ccccc2s1 (stereo not given) returned SSB-PriA inh 7.
`N#Cc1cc2c([nH]c1=O)CCCCC2` gave SSB-PriA inh -17.
COc1ccc(C[C@H]2NC[C@H](O)[C@H]2OC(C)=O)cc1 was read as SSB-PriA inh -6, PrP 5UTR inh 92*, BJeLR lethal 82*, PrPC surface inh 89*, PrP 5UTR single 96*, PrPC confirm 102* and LD9 cytotox 47*.
For CC(=O)O[C@H]1C(=O)[C@@]2(C)[C@H]([C@H](OC(=O)c3ccccc3)[C@]3(O)C[C@H](OC(=O)[C@H](O)[C@@H](NC(=O)c4ccccc4)c4ccccc4)C(C)=C1C3(C)C)[C@]1(OC(C)=O)CO[C@@H]1C[C@@H]2O the results were SSB-PriA inh -11, PrP 5UTR inh 55*, PrPC surface inh 35*, PrP 5UTR single 88*, PrPC confirm 24 and LD9 cytotox 3.
CC12CCC(O)CC1CCC1C2CCC2(C)C(O)/C(=C/c3ccccc3Cl)CC12 (stereo not given) was read as SSB-PriA inh 2.
CCOc1ccc(CC(=O)NCc2cncc(-c3ccsc3)c2)cc1 was read as SSB-PriA inh 11.
Screening COCCNc1nc(N)c([N+](=O)[O-])c(NC2CCCCC2)n1 returned SARS 3CLpro inh -4, SSB-PriA inh -2, PrP 5UTR inh -2, BJeLR lethal -3 and PrPC surface inh 7.
`C[C@](O)(CNC(=O)c1ccc2c(c1)OCO2)c1cc2ccccc2o1` gave SSB-PriA inh -11.
For Cc1ccc(C(=O)n2c(N)nc3ccccc32)cc1 the results were SARS 3CLpro inh -4, SSB-PriA inh 6, PrP 5UTR inh 74*, BJeLR lethal 34, PrPC surface inh 25*, PrP 5UTR single 55*, PrPC confirm -3 and LD9 cytotox 3.
For NC1=C(Cl)C(=O)c2ccc(S(N)(=O)=O)cc2C1=O the results were SSB-PriA inh -3, PrP 5UTR inh 96*, PrPC surface inh 34*, PrP 5UTR single 96*, PrPC confirm 44* and LD9 cytotox 98*.
For Cc1nnc(NC(=O)CSc2nc(C(C)C)nc3ccccc23)s1 the results were SARS 3CLpro inh -3, SSB-PriA inh -5, PrP 5UTR inh -16, BJeLR lethal 8, PrPC surface inh 29*, PrPC confirm 78* and LD9 cytotox -4.
Screening O=C1NC2C(O)C(O)C(O)C(O)C2c2cc3c(c(O)c21)OCO3 (stereo not given) returned SSB-PriA inh -13, PrP 5UTR inh 61*, PrPC surface inh 90*, PrP 5UTR single 83*, PrPC confirm 100* and LD9 cytotox 32*.
Screening CC(C)CCCCCCCCCCCCC(=O)NCC(=O)NC1C(C)OC(Nc2ncnc3nc[nH]c23)C(O)C1O (stereo not given) returned SSB-PriA inh -5, PrP 5UTR inh 75*, PrPC surface inh 25*, PrP 5UTR single 77*, PrPC confirm 79* and LD9 cytotox 33*.
COc1ccc(OC)c(C(=O)Nc2nc(-c3ccccn3)cs2)c1 was read as SSB-PriA inh -5.
Screening CC(=O)c1c(C)[nH]c(C(=O)CSc2nnc(N)s2)c1C returned SARS 3CLpro inh -2, SSB-PriA inh -7, PrP 5UTR inh 55*, BJeLR lethal -4, PrPC surface inh 30*, PrP 5UTR single 1, PrPC confirm 30* and LD9 cytotox -2.
Screening S=c1nc[nH]c2c1[nH]c1ccc(Cl)cc12 returned SARS 3CLpro inh 2, SSB-PriA inh -3, PrP 5UTR inh -15, BJeLR lethal 9, PrPC surface inh 43*, PrPC confirm 131* and LD9 cytotox 7.
Screening O=C1NC2C(=CC(O)C(O)C2O)c2cc3c(c(O)c21)OCO3 (stereo not given) returned SSB-PriA inh -23, PrP 5UTR inh 88*, PrPC surface inh 89*, PrP 5UTR single 95*, PrPC confirm 97* and LD9 cytotox 55*.
COCCNC(=O)NCc1cccnc1-c1ccsc1 was read as SSB-PriA inh -9.
CC(=O)O[C@H]1C(=O)[C@@]2(C)[C@H]([C@H](OC(=O)c3ccccc3)[C@]3(O)C[C@H](OC(=O)[C@H](O)C(NC(=O)c4ccccc4)c4ccccc4)C(C)=C1C3(C)C)[C@]1(OC(C)=O)CO[C@@H]1C[C@@H]2O (stereo not given in full) was read as SSB-PriA inh -1, PrP 5UTR inh 70*, BJeLR lethal 40, PrPC surface inh 31*, PrP 5UTR single 88*, PrPC confirm 27* and LD9 cytotox 8.
`Cc1cccc2cc(C#N)c(SCC(=O)N3CC(=O)Nc4ccccc43)nc12` gave SARS 3CLpro inh 1, SSB-PriA inh -6, PrP 5UTR inh 64*, BJeLR lethal 54*, PrPC surface inh 29*, PrP 5UTR single 81*, PrPC confirm 70* and LD9 cytotox 16*.
O=C(NCc1ccc(F)cc1F)C(=O)Nc1cccnc1 was read as SSB-PriA inh -1.
`CC/C=C/CC(=O)N[C@@H](c1ccccc1)[C@@H](O)C(=O)O[C@H]1C[C@@]2(O)[C@@H](OC(=O)c3ccccc3)C3[C@](C)(C(=O)[C@H](OC(C)=O)C(=C1C)C2(C)C)[C@@H](O)C[C@H]1OC[C@@]31OC(C)=O` (stereo not given in full) gave SARS 3CLpro inh 3, SSB-PriA inh -4, PrP 5UTR inh 59*, BJeLR lethal 30, PrPC surface inh 26*, PrP 5UTR single 85*, PrPC confirm 23 and LD9 cytotox -2.
For O=C1c2oc3ccc(Cl)cc3c(=O)c2C(c2ccccn2)N1CCN1CCOCC1 (stereo not given) the results were SSB-PriA inh -4.
Screening Nc1nc(F)nc2c1ncn2[C@@H]1O[C@H](CO)[C@@H](O)[C@H]1O returned SSB-PriA inh -6, PrP 5UTR inh 94*, BJeLR lethal 97*, PrPC surface inh 45*, PrP 5UTR single 94*, PrPC confirm 44* and LD9 cytotox 54*.
For CC(=O)N1CCc2c(sc(NC(=O)Cc3ccc(F)cc3)c2C(N)=O)C1 the results were SARS 3CLpro inh 1, SSB-PriA inh 0, PrP 5UTR inh -2, BJeLR lethal 9 and PrPC surface inh 7.
